Experimental data reported in PubChem BioAssay (Tox21).
Values without a mark were called inactive. Records with an inconclusive call do not appear. Entries that show only a call come without a potency. The source made the active and inactive calls. The call rests on the fitted dose curve; in most records, active means well fitted curve in the direction sought with a large enough effect in the repeat runs; inconclusive means weak or mixed curves; inactive means no such curve, though single readings can be large; an effect the other way counts as inactive or inconclusive.

Legend:
[1] = A CellTox Green Cytotoxicity Assay to monitor cytotoxicity in HEK293 cells - 40 hour (AID 1224871); further: nearly all actives have a fitted effect of over 45% in size
Method in brief: (§1)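 HEK293 cells premixed with CellTox Green dye were seeded at 600 cells/well and left 5 h at 37 C/5% CO2 before pin transfer of 23 nL compound in DMSO. Fluorescence from dye bound to dead-cell DNA was read during 40 h treatment.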

[2] = qHTS RealTime-Glo MT Cell Viability Assay in HEK293 cells - 16 hour (AID 1224872); further: nearly all actives have a fitted effect of over 50% in size; further: potency means the concentration at half of the fitted maximal effect; on activity change, negative = cytotoxicity: top concentration of the series differs between compounds
Method in brief: (§2)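 Nonlytic real-time viability readout: viable cells convert prosubstrate to NanoLuc substrate, giving luminescence proportional to live cell number. HEK293, 600 cells/well, compound added after 5 h, continuous culture at 37 C.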

[3] = qHTS RealTime-Glo MT Cell Viability Assay in HepG2 cells - 8 hour (AID 1224873); further: nearly all actives have a fitted effect of over 55% in size
Method in brief: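 Real-time viability: cells seeded at 600 per well together with NanoLuc and cell-permeant prosubstrate, compounds added after 5 h incubation. Luminescence tracked at 0, 8, 16, 24, 32 and 40 h of exposure.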

[4] = qHTS RealTime-Glo MT Cell Viability Assay in HEK293 cells - 40 hour (AID 1224874); details: RealTime-Glo luminescence; max response: active compounds read low; further: nearly all actives have a fitted effect of over 50% in size; further: potency means the concentration at half of the fitted maximal effect
Method in brief: (§3)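 HEK293 cells mixed with RealTime-Glo reagents (NanoLuc plus cell-permeant prosubstrate) at 600 cells/well, preincubated 5 h at 37 C/5% CO2, then given 23 nL compound in DMSO. Nonlytic luminescence from viable cells was read at 0, 8, 16, 24, 32 and 40 h.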

[5] = A CellTox Green Cytotoxicity Assay to monitor cytotoxicity in HEK293 cells - 24 hour (AID 1224875); further: series mostly up to about 77 µM; nearly all actives have a fitted effect of over 45% in size
Method in brief: as §1

[6] = A CellTox Green Cytotoxicity Assay to monitor cytotoxicity in HepG2 cells - 16 hour (AID 1224876); further: nearly all actives have a fitted effect of over 45% in size
Method in brief: (§4)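 HepG2 cells were seeded together with the CellTox Green dye at 600 cells/well, left 5 h at 37 C/5% CO2, then given compounds in DMSO. Fluorescence from dye bound to dead-cell DNA was read repeatedly over 40 h of treatment at 37 C.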

[7] = qHTS RealTime-Glo MT Cell Viability Assay in HepG2 cells - 32 hour (AID 1224877); further: nearly all actives have a fitted effect of over 55% in size
Method in brief: (§5)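 Luminescence read-out: viable HepG2 cells reduce a prosubstrate to a NanoLuc substrate, giving a signal proportional to live cell number. Reads taken at 0, 8, 16, 24, 32 and 40 h of compound exposure at 37 C.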

[8] = A CellTox Green Cytotoxicity Assay to monitor cytotoxicity in HepG2 cells - 24 hour (AID 1224878); further: nearly all actives have a fitted effect of over 45% in size
Method in brief: as §4

[9] = A CellTox Green Cytotoxicity Assay to monitor cytotoxicity in HepG2 cells - 40 hour (AID 1224879); further: nearly all actives have a fitted effect of over 40% in size
Method in brief: as §4

[10] = A CellTox Green Cytotoxicity Assay to monitor cytotoxicity in HepG2 cells - 0 hour (AID 1224882); further: nearly all actives have a fitted effect of over 35% in size
Method in brief: as §4

[11] = A CellTox Green Cytotoxicity Assay to monitor cytotoxicity in HepG2 cells - 32 hour (AID 1224883); further: nearly all actives have a fitted effect of over 50% in size
Method in brief: as §4

[12] = A CellTox Green Cytotoxicity Assay to monitor cytotoxicity in HEK293 cells - 8 hour (AID 1224884); further: nearly all actives have a fitted effect of over 35% in size
Method in brief: as §1

[13] = qHTS RealTime-Glo MT Cell Viability Assay in HepG2 cells - 16 hour (AID 1224885); further: nearly all actives have a fitted effect of over 50% in size
Method in brief: as §5

[14] = qHTS RealTime-Glo MT Cell Viability Assay in HEK293 cells - 24 hour (AID 1224886); further: nearly all actives have a fitted effect of over 50% in size; further: potency means the concentration at half of the fitted maximal effect; on activity change, negative = cytotoxicity: top concentration of the series differs between compounds
Method in brief: as §2

[15] = qHTS RealTime-Glo MT Cell Viability Assay in HEK293 cells - 8 hour (AID 1224887); further: nearly all actives have a fitted effect of over 50% in size; further: potency means the concentration at half of the fitted maximal effect; on activity change, negative = cytotoxicity: top concentration of the series differs between compounds
Method in brief: as §3

[16] = A CellTox Green Cytotoxicity Assay to monitor cytotoxicity in HEK293 cells - 16 hour (AID 1224888); further: nearly all actives have a fitted effect of over 35% in size
Method in brief: as §1

[17] = qHTS RealTime-Glo MT Cell Viability Assay in HepG2 cells - 0 hour (AID 1224889); further: nearly all actives have a fitted effect of over 50% in size
Method in brief: as §5

[18] = A CellTox Green Cytotoxicity Assay to monitor cytotoxicity in HepG2 cells - 8 hour (AID 1224890); further: nearly all actives have a fitted effect of over 45% in size
Method in brief: as §4

[19] = A CellTox Green Cytotoxicity Assay to monitor cytotoxicity in HEK293 cells - 32 hour (AID 1224881); further: nearly all actives have a fitted effect of over 40% in size
Method in brief: as §1

[20] = qHTS RealTime-Glo MT Cell Viability Assay in HEK293 cells - 0 hour (AID 1224880)
Method in brief: as §3

NC(=O)c1ccc([N+](=O)[O-])cc1
Potency [1]: inactive
Potency [2]: inactive
Potency [3]: inactive
max response [4]: 2.32%
Potency [5]: inactive
Potency [6]: inactive
Potency [7]: inactive
Potency [8]: inactive
Potency [9]: inactive
Potency [10]: inactive
Potency [11]: inactive
Potency [12]: inactive
Potency [13]: inactive
Potency [14]: inactive
Potency [15]: inactive
Potency [16]: inactive
Potency [17]: inactive
Potency [18]: inactive

CC(C)(C)c1nnc(NS(=O)(=O)c2ccccc2)s1
Potency [1]: inactive
Potency [2]: inactive
Potency [3]: inactive
max response [4]: 2.61%
Potency [5]: inactive
Potency [6]: inactive
Potency [7]: inactive
Potency [8]: inactive
Potency [9]: inactive
Potency [19]: inactive
Potency [10]: inactive
Potency [11]: inactive
Potency [12]: inactive
Potency [13]: inactive
Potency [14]: inactive
Potency [15]: inactive
Potency [16]: inactive
Potency [17]: inactive
Potency [18]: inactive

Nc1ccc(S(=O)(=O)Nc2ccnn2-c2ccccc2)cc1
Potency [1]: inactive
activity change, negative = cytotoxicity [2]: 9.13% [at 15.8 µM]
viability change, negative = cytotoxic [3]: -7.88% [at 15.8 µM]
max response [4]: 3.19%
activity change [5]: 1.21% [at 15.8 µM, active compounds read high]
cytotoxicity increase [6]: 2.84% [at 15.8 µM]
cytotoxicity [8]: -1.77% [at 15.8 µM]
cytotoxicity increase [9]: 1.49% [at 15.8 µM]
activity change, negative = cytotoxicity [20]: 3.82% [at 15.8 µM]
Potency [19]: inactive
cytotoxicity [10]: 3.97% [at 15.8 µM]
cytotoxicity increase [11]: 3.28% [at 15.8 µM]
cytotoxicity increase [12]: 1.9% [at 15.8 µM]
activity change, negative = cytotoxic [13]: -1.35% [at 15.8 µM]
activity change, negative = cytotoxicity [14]: 7.4% [at 15.8 µM]
activity change, negative = cytotoxicity [15]: 7.76% [at 15.8 µM]
activity change [16]: 2.29% [at 15.8 µM, active compounds read high]
activity change, negative = cytotoxicity [17]: -1.91% [at 15.8 µM]
cytotoxicity increase [18]: 0.943% [at 15.8 µM]

NC(=O)c1cn(Cc2c(F)cccc2F)nn1
Potency [1]: inactive
Potency [2]: inactive
Potency [3]: inactive
max response [4]: 4.6%
Potency [5]: inactive
Potency [6]: inactive
Potency [8]: inactive
Potency [9]: inactive
Potency [20]: inactive
Potency [19]: inactive
Potency [10]: inactive
Potency [11]: inactive
Potency [12]: inactive
Potency [13]: inactive
Potency [14]: inactive
Potency [15]: inactive
Potency [16]: inactive
Potency [17]: inactive
Potency [18]: inactive

C[N+](C)(C)CC(O)CC(=O)[O-] (stereo not given)
Potency [1]: inactive
Potency [2]: inactive
Potency [3]: inactive
max response [4]: -3.45%
Potency [5]: inactive
Potency [6]: inactive
Potency [8]: inactive
Potency [9]: inactive
Potency [20]: inactive
Potency [19]: inactive
Potency [10]: inactive
Potency [11]: inactive
Potency [12]: inactive
Potency [13]: inactive
Potency [14]: inactive
Potency [15]: inactive
Potency [16]: inactive
Potency [17]: inactive
Potency [18]: inactive

CS(=O)(=O)O
Potency [1]: inactive
Potency [2]: inactive
Potency [3]: inactive
max response [4]: 2.93%
Potency [5]: inactive
Potency [6]: inactive
Potency [8]: inactive
Potency [9]: inactive
Potency [20]: inactive
Potency [19]: inactive
Potency [10]: inactive
Potency [11]: inactive
Potency [12]: inactive
Potency [13]: inactive
Potency [14]: inactive
Potency [15]: inactive
Potency [16]: inactive
Potency [17]: inactive
Potency [18]: inactive

O=C1CCCN1C1CCCCC1
Potency [1]: inactive
Potency [2]: inactive
Potency [3]: inactive
max response [4]: 6.98%
Potency [5]: inactive
Potency [6]: inactive
Potency [8]: inactive
Potency [9]: inactive
Potency [20]: inactive
Potency [19]: inactive
Potency [10]: inactive
Potency [11]: inactive
Potency [12]: inactive
Potency [14]: inactive
Potency [15]: inactive
Potency [16]: inactive
Potency [17]: inactive

C=CCS(=O)(=O)O
Potency [1]: inactive
Potency [2]: inactive
Potency [3]: inactive
max response [4]: 0.443%
Potency [5]: inactive
Potency [6]: inactive
Potency [7]: inactive
Potency [8]: inactive
Potency [9]: inactive
Potency [19]: inactive
Potency [10]: inactive
Potency [11]: inactive
Potency [12]: inactive
Potency [13]: inactive
Potency [14]: inactive
Potency [15]: inactive
Potency [16]: inactive
Potency [17]: inactive
Potency [18]: inactive

NCCCNCCSP(=O)(O)O
cytotoxicity increase [1]: -10.4% [at 6.97 µM]
activity change, negative = cytotoxicity [2]: 0.443% [at 6.97 µM]
viability change, negative = cytotoxic [3]: 0.144% [at 6.97 µM]
max response [4]: 3.52%
activity change [5]: -8.68% [at 6.97 µM, active compounds read high]
cytotoxicity increase [6]: -2.65% [at 6.97 µM]
activity change, negative = cytotoxic [7]: 1.78% [at 6.97 µM]
cytotoxicity [8]: -8.81% [at 6.97 µM]
cytotoxicity increase [9]: -11.2% [at 6.97 µM]
cytotoxicity increase [19]: -9.01% [at 6.97 µM]
cytotoxicity [10]: 1.75% [at 6.97 µM]
cytotoxicity increase [11]: -8.01% [at 6.97 µM]
cytotoxicity increase [12]: 3.38% [at 6.97 µM]
activity change, negative = cytotoxic [13]: 0.263% [at 6.97 µM]
activity change, negative = cytotoxicity [14]: 4.08% [at 6.97 µM]
activity change, negative = cytotoxicity [15]: 2.94% [at 6.97 µM]
activity change [16]: -4.83% [at 6.97 µM, active compounds read high]
activity change, negative = cytotoxicity [17]: -0.885% [at 6.97 µM]
cytotoxicity increase [18]: 0.329% [at 6.97 µM]

COc1ccc(CCN(C)CCCC(C#N)(c2cc(OC)c(OC)c(OC)c2)C(C)C)cc1OC (stereo not given)
Potency [1]: inactive
Potency [2]: 10.7 µM (active)
Potency [3]: inactive
Potency [4]: 23.9 µM (active)
Potency [5]: inactive
Potency [6]: inactive
Potency [7]: inactive
Potency [8]: inactive
Potency [20]: inactive
Potency [10]: inactive
Potency [11]: inactive
Potency [12]: inactive
Potency [14]: 21.3 µM (active)
Potency [15]: 21.3 µM (active)
Potency [16]: inactive
Potency [17]: inactive
Potency [18]: inactive
